Where “and” joins values, the source holds several entries; their conditions need not be identical. Equal entries are not always repeated. Records with an inconclusive call do not appear. A call without a number means that no potency is given here. More than one record can exist for a structure, and the calls need not agree. Calls of active or inactive are those of the source. Unless noted, calls come from the whole dose curve.
How the values were obtained:
[1] = Nuclear factor erythroid 2-related factor 2/antioxidant responsive element (Nrf2/ARE) small molecule agonists: luciferase reporter gene qHTS assay in human keratinocytes (AID 1919969); note: nearly all actives have a fitted effect of over 35% in size; note: potency is the fitted concentration of half-maximal effect
[2] = target: Gonadotropin-releasing hormone receptor (Homo sapiens) (UniProt P30968); assay: Human gonadotropin-releasing hormone receptor (GnRHR) small molecule agonists, calcium flux assay in GnRHR-HEK293 cells (AID 1920063); note: nearly all actives have a fitted effect of over 35% in size
Gonadotropin-releasing hormone receptor (Homo sapiens), sequence (P30968 whole entry, looked up): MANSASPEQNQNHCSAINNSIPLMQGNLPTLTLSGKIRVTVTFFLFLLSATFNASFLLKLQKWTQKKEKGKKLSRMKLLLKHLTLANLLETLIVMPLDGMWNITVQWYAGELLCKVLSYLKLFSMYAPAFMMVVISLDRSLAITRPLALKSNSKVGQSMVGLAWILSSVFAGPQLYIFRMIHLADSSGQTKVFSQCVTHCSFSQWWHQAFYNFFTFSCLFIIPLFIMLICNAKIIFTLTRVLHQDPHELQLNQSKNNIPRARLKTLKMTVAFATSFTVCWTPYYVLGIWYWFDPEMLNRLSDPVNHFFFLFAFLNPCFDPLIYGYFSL
How it was run: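 Agonist mode: compounds at 15 concentrations, in triplicate, went onto calcium dye-loaded GnRHR-HEK293 cells. Intracellular calcium was then followed as 480/540 nm fluorescence at 1 s intervals over 3 min.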

[3] = target: KiSS-1 receptor (Homo sapiens) (UniProt Q969F8); assay: Human kisspeptin (KISS1R) small molecule agonists, calcium flux assay in KISS1R-HEK293 cells (AID 1920064; active = well fitted activation curve with a large enough effect in the repeat runs)
KiSS-1 receptor (Homo sapiens), sequence (Q969F8 whole entry, looked up): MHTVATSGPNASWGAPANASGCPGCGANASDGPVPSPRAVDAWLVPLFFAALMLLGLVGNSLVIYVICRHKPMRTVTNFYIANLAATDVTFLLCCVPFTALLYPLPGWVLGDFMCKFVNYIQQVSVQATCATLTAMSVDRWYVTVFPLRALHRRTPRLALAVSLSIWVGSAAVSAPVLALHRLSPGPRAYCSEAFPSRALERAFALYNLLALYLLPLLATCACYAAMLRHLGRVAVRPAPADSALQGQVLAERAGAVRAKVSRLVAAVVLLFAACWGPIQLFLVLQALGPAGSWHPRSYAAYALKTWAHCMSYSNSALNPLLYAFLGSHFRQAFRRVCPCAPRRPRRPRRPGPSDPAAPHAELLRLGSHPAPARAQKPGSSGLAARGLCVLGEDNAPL
How it was run: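 Agonist mode: intracellular calcium rise tracked at 1 s intervals over 3 min (480/540 nm) immediately after compound addition to dye-loaded KISS1R-HEK293 stable cells. Each compound tested at 15 concentrations in triplicate.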

[4] = G protein-coupled receptor (GPCR) small molecule agonists, calcium flux assay: HEK293 wild type cell line counter screen (AID 1920065)
How it was run: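 Calcium flux counter screen: compound added in agonist mode at 15 concentrations in triplicate to dye-loaded parental HEK293 cells. Fluorescence (480/540) read kinetically for 3 min; ATP served as positive control.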

[5] = p53 small molecule agonists, cell-based qHTS assay with human liver microsomes (AID 1963577); note: potency is the fitted concentration of half-maximal effect;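 for activation: p53 response element beta-lactamase reporter cells with liver microsomes plus NADPH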
How it was run: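 With metabolic activation: human liver microsomes (0.5 mg/mL final) plus NADPH (0.5 mg/mL final) added alongside compounds to p53RE-bla cells; 16 h 37 C exposure; beta-lactamase read by LiveBLAzer fluorescence.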

[6] = p53 small molecule agonists, cell-based qHTS assay with rat liver microsomes (AID 1963578)
How it was run: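 Metabolic activation by rat liver microsomes and NADPH, each 0.5 mg/mL final, added right after compounds to p53RE-bla reporter cells (4,000/well, plated 5 h earlier). 16 h at 37 C, then LiveBLAzer substrate for 2 h at room temperature in the dark; fluorescence read-out.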

[7] = p53 small molecule agonists, cell-based qHTS assay with human liver microsomes: qHTS cell viability counter screen (AID 1963579); note: nearly all actives have a fitted effect of over 45% in size
How it was run: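 Metabolic activation used human liver microsomes and NADPH, both 0.5 mg/mL final, over 16 hours at 37 C on p53RE-bla cells (4,000/well). Cytotoxicity measured by CellTiter-Glo luminescence, 30 min at room temperature.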

[8] = p53 small molecule agonists, cell-based qHTS assay with rat liver microsomes: qHTS cell viability counter screen (AID 1963580); note: nearly all actives have a fitted effect of over 45% in size
How it was run: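 Cytotoxicity counter screen: intracellular ATP read by CellTiter-Glo luminescence in the p53 reporter wells. HCT-116 p53RE-bla cells were treated for 16 h at 37 C alongside rat liver microsomes and NADPH, each 0.5 mg/mL final.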

[9] = p53 small molecule agonists, cell-based qHTS assay: qHTS cell viability counter screen (AID 1963581); note: nearly all actives have a fitted effect of over 45% in size
How it was run: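 Counter screen read by CellTiter-Glo luminescence (ATP content, 30 min at room temperature), run in the same wells as the beta-lactamase reporter read. HCT-116 p53RE-bla cells saw compounds for 16 h at 37 C.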

[10] = p53 small molecule agonists, cell-based qHTS assay (AID 1963582; active = well fitted activation curve with a large enough effect in the signal ratio in the repeat runs, not every such curve was filed as active; the % refers to the signal ratio)
How it was run: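 Read-out is beta-lactamase FRET fluorescence after 2 h at room temperature with LiveBLAzer B/G substrate. p53 response element-bla cells were treated 16 h at 37 C with compounds in DMSO, added 5 h after seeding.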

[11] = target: 5-hydroxytryptamine receptor 2A (Homo sapiens) (UniProt P28223); assay: 5-hydroxytryptamine receptor 2A (HTR2A) small molecule antagonists, cell-based qHTS assay (AID 1963586); note: nearly all actives have a fitted effect of over 45% in size
5-hydroxytryptamine receptor 2A (Homo sapiens), sequence (P28223 whole entry, looked up): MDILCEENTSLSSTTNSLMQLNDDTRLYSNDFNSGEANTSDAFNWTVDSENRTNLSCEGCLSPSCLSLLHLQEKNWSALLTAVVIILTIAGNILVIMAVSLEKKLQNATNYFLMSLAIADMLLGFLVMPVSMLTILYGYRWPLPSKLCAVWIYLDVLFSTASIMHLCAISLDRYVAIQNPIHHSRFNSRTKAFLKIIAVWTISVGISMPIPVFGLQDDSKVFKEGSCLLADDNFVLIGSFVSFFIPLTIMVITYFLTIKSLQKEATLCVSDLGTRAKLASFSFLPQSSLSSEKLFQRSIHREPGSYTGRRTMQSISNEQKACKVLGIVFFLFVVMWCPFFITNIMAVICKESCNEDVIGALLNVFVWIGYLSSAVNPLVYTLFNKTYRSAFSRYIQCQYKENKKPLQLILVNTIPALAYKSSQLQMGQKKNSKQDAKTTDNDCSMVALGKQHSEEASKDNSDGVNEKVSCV
How it was run: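 CHO cells stably expressing human HTR2A were plated for 18 h at 37 C, then loaded with calcium dye for 1 h. Compounds were preincubated 5 min at room temperature before DOI (4 nM solution) was added. Kinetic fluorescence was read for 3 min.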

[12] = target: 5-hydroxytryptamine receptor 2A (Homo sapiens) (UniProt P28223); assay: 5-hydroxytryptamine receptor 2A (HTR2A) small molecule agonists, cell-based qHTS assay (AID 1963587); note: nearly all actives have a fitted effect of over 30% in size
How it was run: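 Kinetic calcium-flux fluorescence (2 min, 1 sec intervals) after compound addition in agonist mode. HTR2A-CHO cells were cultured 18 h, then dye-loaded 1 h at 37 C.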

[13] = target: Muscarinic acetylcholine receptor M1 (Homo sapiens) (UniProt P11229); assay: Cholinergic receptor muscarinic 1 (CHRM1) small molecule antagonists, cell-based qHTS assay (AID 1963588); note: nearly all actives have a fitted effect of over 40% in size
Muscarinic acetylcholine receptor M1 (Homo sapiens), sequence (P11229 whole entry, looked up): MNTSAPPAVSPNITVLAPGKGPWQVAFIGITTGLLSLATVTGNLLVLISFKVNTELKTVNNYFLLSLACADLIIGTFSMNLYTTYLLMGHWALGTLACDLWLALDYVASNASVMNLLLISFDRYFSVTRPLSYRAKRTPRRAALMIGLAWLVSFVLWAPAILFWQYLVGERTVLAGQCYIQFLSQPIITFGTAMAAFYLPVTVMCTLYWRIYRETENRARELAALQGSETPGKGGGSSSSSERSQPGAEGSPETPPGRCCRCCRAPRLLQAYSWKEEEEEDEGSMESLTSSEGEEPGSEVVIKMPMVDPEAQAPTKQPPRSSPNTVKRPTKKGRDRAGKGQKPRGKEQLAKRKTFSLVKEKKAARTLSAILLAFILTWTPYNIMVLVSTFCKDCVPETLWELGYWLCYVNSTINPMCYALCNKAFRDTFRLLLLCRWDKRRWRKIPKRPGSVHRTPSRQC
How it was run: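 Compounds were tested at 15 concentrations in three independent runs. Dye-loaded CHRM1-CHO cells were exposed 5 min at room temperature before stimulation by acetylcholine added at 50nM. Intracellular calcium was read kinetically on FDSS for 3 min.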

[14] = target: Muscarinic acetylcholine receptor M1 (Homo sapiens) (UniProt P11229); assay: Cholinergic receptor muscarinic 1 (CHRM1) small molecule agonists, cell-based qHTS assay (AID 1963589); note: nearly all actives have a fitted effect of over 35% in size; note: potency is the fitted concentration of half-maximal effect
How it was run: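 Agonist-mode calcium-flux screen: compounds at 15 concentrations, three independent runs, were pin-transferred onto dye-loaded human CHRM1-CHO cells. Fluorescence was then recorded kinetically every second over minutes.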

[15] = cAMP Responsive Elements (CRE) small molecule agonists, cell-based qHTS assay (AID 1963590)
How it was run: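 Agonist mode: compound added to CRE-bla HEK 293T cells (2,000/well, 18 h after plating) for 3 h at 37 C/5% CO2. Reporter activity detected via FRET beta-lactamase substrate, 2 h room-temperature loading.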

[16] = cAMP Responsive Elements (CRE) small molecule antagonists, cell-based qHTS assay (AID 1963591; active = well fitted inhibition curve with a large enough effect in the signal ratio in the repeat runs, not every such curve was filed as active; the % refers to the signal ratio)
How it was run: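 Antagonist mode: compounds are added alongside the adenylyl cyclase activator NKH477 (0.25 uM final) to CRE-bla HEK293T cells for 3 h. LiveBLAzer FRET substrate, 2 h at room temperature, reports bla expression.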

[17] = target: Beta-2 adrenergic receptor (Homo sapiens) (UniProt P07550); assay: Adrenergic beta2 receptor (ADRB2) small molecule antagonists, cell-based qHTS assay (AID 1963592); note: nearly all actives have a fitted effect of over 50% in size; note: potency is the fitted concentration of half-maximal effect
Beta-2 adrenergic receptor (Homo sapiens), sequence (P07550 whole entry, looked up): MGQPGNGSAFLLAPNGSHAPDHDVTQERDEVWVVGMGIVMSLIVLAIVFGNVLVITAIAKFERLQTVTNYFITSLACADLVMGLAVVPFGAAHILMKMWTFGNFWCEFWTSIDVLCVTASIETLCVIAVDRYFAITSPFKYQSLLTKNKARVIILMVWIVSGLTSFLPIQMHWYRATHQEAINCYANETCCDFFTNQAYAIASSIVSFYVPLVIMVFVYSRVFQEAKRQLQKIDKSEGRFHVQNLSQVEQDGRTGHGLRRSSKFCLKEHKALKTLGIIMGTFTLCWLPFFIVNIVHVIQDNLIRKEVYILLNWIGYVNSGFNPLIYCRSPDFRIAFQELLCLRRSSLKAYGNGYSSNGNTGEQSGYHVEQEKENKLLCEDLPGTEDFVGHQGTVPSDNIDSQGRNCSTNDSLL
How it was run: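 Assay format: CHO-ADRB2 cells, 18-20hr seeding at 37C/5% CO2, then compound plus 1nM isoproterenol agonist mix for 0.5hr RT. Homogeneous time-resolved fluorescence cAMP detection after 1hr, expressed as 665/615 nm ratio.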

[18] = target: D(2) dopamine receptor (Homo sapiens) (UniProt P14416); assay: Dopamine D2 receptor (DRD2) small molecule agonists, cell-based qHTS assay (AID 1963594); note: nearly all actives have a fitted effect of over 35% in size
D(2) dopamine receptor (Homo sapiens), sequence (P14416 whole entry, looked up): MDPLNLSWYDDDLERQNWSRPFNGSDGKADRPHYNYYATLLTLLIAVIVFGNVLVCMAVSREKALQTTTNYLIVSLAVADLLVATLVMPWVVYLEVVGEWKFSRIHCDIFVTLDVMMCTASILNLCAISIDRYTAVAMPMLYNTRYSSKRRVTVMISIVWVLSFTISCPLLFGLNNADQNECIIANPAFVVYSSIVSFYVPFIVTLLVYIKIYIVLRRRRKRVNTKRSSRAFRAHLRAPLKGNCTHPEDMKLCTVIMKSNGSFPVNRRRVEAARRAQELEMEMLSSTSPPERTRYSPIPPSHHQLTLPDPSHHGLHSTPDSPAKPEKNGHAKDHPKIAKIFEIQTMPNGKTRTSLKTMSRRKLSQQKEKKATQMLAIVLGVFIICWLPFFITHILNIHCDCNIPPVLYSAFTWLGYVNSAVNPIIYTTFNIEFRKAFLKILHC
How it was run: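 cAMP accumulation in DRD2-HEK293 cells measured by HTRF after 1 h detection; compounds added 10 min before NKH477 (200nM […]) forskolin-analogue stimulation, 30 min at room temperature, with Ro20-1724 present at 0.1 mM final.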

[19] = target: D(2) dopamine receptor (Homo sapiens) (UniProt P14416); assay: Dopamine D2 receptor (DRD2) small molecule antagonists, cell-based qHTS assay (AID 1963595; active = well fitted inhibition curve with a large enough effect in the signal ratio in the repeat runs, with a control signal flat; the % refers to the signal ratio)
How it was run: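 HEK293 cells stably expressing DRD2, preincubated with 0.1 mM Ro20-1724 and compounds 10 min, were stimulated with 200 nM NKH477 plus 12 nM quinpirole for 30 min at room temperature; cAMP measured by HTRF (665/620 nm).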

[20] = target: Beta-2 adrenergic receptor (Homo sapiens) (UniProt P07550); assay: Adrenergic beta2 receptor (ADRB2) small molecule agonists, cell-based qHTS assay (AID 1963593);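 note: CHO cells stably overexpressing human ADRB2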
How it was run: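 CHO cells stably over-expressing ADRB2 were plated overnight at 37C, then dosed with compounds plus a stimulation mix containing 100uM IBMX and 25uM Ro-20-1724 for 0.5hr at room temperature. cAMP was measured by HTRF competition, 1hr.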

Row | SMILES | Potency [1] | Potency [2] | Potency [3] | Potency [4] | Potency [5] | Potency [6] | Potency [7] | Potency [8] | Potency [9] | Potency [10] | Potency [11] | Potency [12] | Potency [13] | Potency [14] | Potency [15] | Potency [16] | Potency [17] | Potency [18] | Potency [19] | Potency [20]
1 | Oc1ccc(-c2ccccc2)cc1 | 61.1 µM (active) | inactive | inactive | inactive | inactive | inactive | inactive | inactive | inactive | inactive | inactive | inactive | inactive | inactive | inactive | inactive | 60.3 µM (active) and inactive | inactive | inactive | 
2 | CCOP(=O)(OCC)OP(=O)(OCC)OCC | inactive | inactive | inactive | inactive | inactive | inactive | inactive | inactive | inactive | inactive | inactive | inactive | inactive | inactive | inactive | inactive | inactive |  | inactive | inactive
3 | COc1ccccc1OC | inactive | inactive | inactive |  | inactive | inactive | inactive | inactive | inactive | inactive | inactive | inactive | inactive | inactive | inactive | inactive | inactive | inactive | inactive | inactive
4 | Nc1ccc(Cc2ccc(N)cc2)cc1 | inactive | inactive |  | inactive | inactive | inactive | inactive |  | inactive | inactive |  |  |  |  | inactive | inactive | inactive | inactive | inactive | inactive
5 | C=CCc1ccc2c(c1)OCO2 | inactive | inactive |  | inactive | inactive | inactive | inactive | inactive | inactive | inactive |  |  |  |  |  | inactive | inactive | inactive |  | inactive
6 | O=S(=O)(Cl)Cl | inactive | inactive | inactive | inactive | inactive |  |  | inactive | inactive | inactive | inactive | inactive | inactive |  | inactive |  | inactive | inactive | inactive | 
7 | BrC(Br)Br | inactive | inactive |  | inactive | inactive | inactive | inactive | inactive | inactive | inactive | inactive | inactive | inactive |  | inactive |  | inactive | inactive | inactive | inactive
8 | C[N+](C)(C)CC(=O)O | inactive | inactive | inactive | inactive |  |  | inactive | inactive | inactive |  | inactive | inactive | inactive | inactive | inactive | inactive | inactive | inactive | inactive | inactive
9 | CN(C)c1ccccc1 | inactive | inactive | inactive | inactive | inactive |  | inactive | inactive | inactive | inactive | inactive | inactive | inactive | inactive | inactive |  |  | inactive | inactive | inactive
10 | C[N+](C)(C)C | inactive | inactive |  |  | inactive | inactive | inactive |  | inactive | inactive |  | inactive | inactive | 22.1 µM (active) | inactive | inactive | inactive | inactive | inactive | inactive
11 | Oc1ccc(Cl)c(Cl)c1 | inactive | inactive | inactive | inactive |  | inactive | inactive | inactive | inactive | inactive | inactive | inactive | inactive | inactive | inactive |  | inactive | inactive | inactive | 
12 | O=S(=O)(Oc1ccc(Cl)cc1)c1ccc(Cl)cc1 | 27.7 µM (active) and inactive | inactive | inactive | inactive |  |  | inactive | inactive | inactive |  | inactive | inactive | inactive | inactive | inactive | inactive |  | inactive | inactive | inactive
13 | Cc1ccccc1O | inactive | inactive | inactive | inactive | inactive |  | inactive |  | inactive | inactive | inactive | inactive | inactive | inactive | inactive | inactive | inactive | inactive | inactive | inactive
14 | CCCCCCCCC(=O)NCc1ccc(O)c(OC)c1 | inactive | inactive | inactive | inactive |  |  | inactive | inactive | inactive |  | inactive | inactive | inactive | inactive | inactive | inactive | inactive | inactive |  | inactive
15 | CCOP(=O)(OCC)Oc1ccc([N+](=O)[O-])cc1 | inactive | inactive |  | inactive | 654 nM (active) and 513 nM (active) |  | inactive | inactive | inactive | inactive | inactive | inactive | inactive | inactive | inactive |  |  | inactive | inactive | inactive
16 | CC1(C)Cc2cccc(O)c2O1 | inactive | inactive | inactive | inactive |  |  | inactive | inactive | inactive |  | inactive | inactive | inactive | inactive | inactive | inactive | inactive | inactive | inactive | 
17 | COc1ccc2c(c1OC)C(=O)O[C@@H]2[C@H]1c2cc3c(cc2CCN1C)OCO3 | inactive | inactive | inactive | inactive |  | inactive | inactive | inactive |  | inactive | inactive | inactive | inactive | inactive | inactive | inactive | inactive | inactive | inactive | 
